In PubChem BioAssay AID485364 (National Center for Advancing Translational Sciences (NCATS), 2010):
Among all 360,000 compounds or so, about 11,000 (3.1%) were called active. About 4% were inconclusive and are not listed. Calls follow the shape of the dose curve; as a rule, active = well fitted inhibition curve with a large enough effect; inconclusive = small, poorly fitted or top-dose-only effect; inactive = no such curve, though single readings can be large or run the other way. What follows is part of a selection rich in actives, with near analogues and random picks from the rest. Where a call stands in place of a potency, no number is given.

These molecules were tested against Schistosoma mansoni thioredoxin glutathione reductase (TGR) (UniProt Q962Y6) (assay: qHTS Assay for the Inhibitors of Schistosoma Mansoni Peroxiredoxins). Conditions: purified TGR, DTNB reduction, TNB absorbance 405 nm; series mostly up to 114 µM.
Description: Schistosomiasis is a major neglected tropical disease that currently affects over 200 million. It is caused by different species of flatworms, such as Schistosoma mansoni. Over the last century, drugs to treat the disease have evolved from potassium antimonyl tartrate, artemisinin, oxamniquine, to praziquantel, with praziquantel remaining the universally-used single drug of choice over the past three decades. However, transmission rates have changed little with praziquantel, and there is evidence for the development of drug resistant parasites. Because there is currently no suitable alternative therapy available, there is an urgent need to identify new targets and drugs for schistosomiasis treatment. Thioredoxin glutathione reductase (TGR), one uniquely positioned S. mansoni enzyme, has been identified as a major component of the worms' distinct and compressed antioxidant "firewall". TGR is a multifunctional enzyme that catalyzes the interconversion between reduced and oxidized forms of both glutathione (GSH) and thioredoxins, thus making it an attractive new antiparasitic target. Recently, a quantitative high-throughput screen of the NIH Molecular Libraries Small Molecule Repository (MLSMR, ~71K at the time of the screen in 2007) was performed using an assay that targeted both TGR and peroxiredoxin2 (Prx2, an H2O2-reducing enzymatic component of the S. mansoni redox "firewall") by following the decrease of NADPH fluorescence. […] Additional mechanistic link between exogenous NO donation and parasitic injury for the oxadiazole-2-oxide class of compounds was also expanded and better defined. Although the screen addressed both TGR and Prx2, the assay required post-screen target deconvolution for further characterization of the actives. In addition, the fluorescence assay was also subject to fluorescence interference from compound library members. We have developed a 1536-well-based kinetic HTS assay to address TGR alone. The assay followed the reduction of 5, 5'-dithiobis (2-nitrobenzoic acid) (DTNB) (Ellman's reagent) by NADPH and measured the increase in absorbance at 412 nm of the reaction product, TNB. […] This assay format can be used to screen the current MLSMR collection (with >300K compounds available) to find novel TGR inhibitors. Furoxan is a good choice to serve as a positive control in the primary HTS assay.
Three microliters of reagents (100 uM NADPH and 20 nM TGR or 100 uM NADPH as no-enzyme control) were dispensed into 1,536-well black clear-bottomed plates. Compounds (23 nL) were transferred via Kalypsys pin tool equipped with 1536-pin array (10 nL slotted pins, V&P Scientific, San Diego, CA). The plates were then be incubated for 15 min at room temperature, and 1 uL aliquot of 500 uM NADPH were added, immediately followed by a 1 uL aliquot of 15 mM DTNB to start the reaction. The plate was transferred to a ViewLux high-throughput CCD imager (Perkin-Elmer, Wellesley, MA) where kinetic measurements of the TNB absorbance were acquired using a 405 excitation filter. Throughout the screen, reagent bottles and all liquid lines were made light-tight to minimize reagent degradation. All screening operations were performed on a fully integrated robotic system (Kalypsys, San Diego, CA) containing one RX-130 and two RX-90 anthropomorphic robotic arms (Staubli, Duncan, SC). Library plates were screened starting from the lowest and proceeding to the highest concentration, and a "double-dipping" step of the highest concentration was required to access higher concentrations of compounds. Vehicle-only plates, with DMSO being pin-transferred to the entire column 5-48 compound area, were inserted uniformly at the beginning and the end of each library in order to monitor for and record any shifts in the background, which can be affected by reagent dispensers or loss in enzyme activity overtime. […]
Also: nearly all actives have a fitted effect of over 60% in size.
Potency is read from the fitted curve at half-maximal effect.

Row | SMILES | Potency
1 | O=C1C2C3C=CC(C4CC34)C2C(=O)N1/N=C/c1ccc(-c2ccccc2[N+](=O)[O-])o1 (stereo not drawn) | inactive
2 | COc1ccc(C(=O)c2c(C)oc3cc([N+](=O)[O-])c(O)c([N+](=O)[O-])c23)cc1 | inactive
3 | Cc1ccccc1-n1nc(C)c2c1N=C1C(Cl)=CC(Cl)=CN1C2c1ccc(C(=O)O)cc1 (stereo not drawn) | 35.5 µM (active)
4 | CCN1CCN(c2cc(C)c3cc(NC(=O)c4cc(Cl)ccc4OC)ccc3n2)CC1 | inactive
5 | Cn1c(=O)[nH]c(=O)c2c1nc(NCCc1ccccc1)n2Cc1ccc(F)cc1 | inactive
6 | CCOC(=O)C1CCCN(CC(=O)Nc2cc(C)c3c(=O)oc4ccccc4c3n2)C1 (stereo not drawn) | inactive
7 | CCOc1ccc(-n2c(SCC(N)=O)nnc2-c2ccco2)cc1 | inactive
8 | Cc1ccc(Cn2c(CCCNC(=O)C3CCCCC3)nc3ccccc32)cc1 | inactive
9 | O=S(=O)(c1ccc(Br)cc1)c1nc(-c2ccccc2)oc1N1CCOCC1 | inactive
10 | CC(CNC(=O)c1nnc(Cc2cccc(F)c2)o1)c1ccccc1 (stereo not drawn) | inactive
11 | CC1(C)CC(=O)C(C=NCCN2CCN(C(=S)Nc3cccc(Cl)c3)CC2)=C(O)C1 | inactive
12 | CCS(=O)(=O)c1cc([N+](=O)[O-])c(Sc2ccccc2N)s1 | 20 µM (active)
13 | Cc1[nH]n(C)c(=O)c1C(=O)c1c(-c2c(Cl)cccc2Cl)noc1C | 25.1 µM (active)
14 | O=C(NN1C(=O)C2C3C=CC(O3)C2C1=O)c1ccncc1 (stereo not drawn) | 20 µM (active)
15 | Cc1ccc(NC(=O)CN2c3ccccc3S(=O)(=O)c3ccccc32)cc1F | inactive
16 | O=C(Nc1ccccc1Cl)N1CCC(CN2CCCC2)CC1 | inactive
17 | Cc1ccc(C(=O)NC(=S)NCc2cccnc2)cc1 | inactive
18 | Clc1ccc(CSc2nnc3c(n2)[nH]c2ccccc23)cc1 | inactive
19 | Cc1ccc2[nH]c3c(=O)n(CC(=O)NC(C)C)ncc3c2c1 | inactive
20 | O=C(O)c1ccc(COc2c(F)c(F)cc(F)c2F)o1 | 35.5 µM (active)
21 | CCc1nn(CC(=O)Nc2cc(C)cc(C)c2)c(=O)c2cc3sccc3n12 | inactive
22 | COC(=O)CCNc1ccc2c(c1)OCCO2 | inactive
23 | O=C(O)CCn1cc(/C=C/C(=O)c2ccc(Cl)cc2)c(-c2cccc(Br)c2)n1 | inactive
24 | COc1ccc(-c2nc(CS(=O)CC(=O)NCc3cccnc3)c(C)o2)cc1OC (stereo not drawn) | inactive
25 | O=C(CNC(=O)c1ccccc1)Oc1ccc([N+](=O)[O-])cc1 | 11.2 µM (active)

Row | SMILES | Potency
26 | O=C(CCS(=O)(=O)c1ccccc1)N(Cc1cccnc1)c1nc2c(F)cccc2s1 | 0.562 µM (active)
27 | CC(OC(=O)CN1C(=O)COc2ccccc21)C(=O)NCc1ccc(F)cc1 (stereo not drawn) | inactive
28 | O=C(CNC(=O)c1ccccc1)NCC(=O)OCC(=O)c1ccccc1 | inactive
29 | COC(=O)NNC1=CC(=O)CC(C)(C)C1 | inactive
30 | CCCN(CCC)CCCNC(=O)Cn1cc2c(n1)-c1c(oc(C(=O)N3CCCC3)c1C)CC2 | inactive
31 | Cc1ccc(-c2csc(N(Cc3ccco3)C(=O)c3cccs3)n2)cc1 | inactive
32 | O=c1/c(=C/c2ccc(CNS(=O)(=O)c3ccccc3)o2)sc2n1CCN=2 | 25.1 µM (active)
33 | CCc1nn(CC(=O)N2CCN(c3cccc(C(F)(F)F)c3)CC2)c(=O)c2cc3occc3n12 | inactive
34 | Cc1ccccc1NC(=S)Nc1cccc([N+](=O)[O-])c1 | 44.7 µM (active)
35 | COC(=O)CN(c1cccc(C(C)=O)c1)S(C)(=O)=O | 50.1 µM (active)
36 | CCOCCc1nn2c(=O)cc(COC(=O)CNC(=O)c3ccc(C(C)(C)C)cc3)nc2s1 | inactive
37 | Cc1cc(NC(=O)Nc2ccccc2[N+](=O)[O-])no1 | inactive
38 | Cc1ccc(NC(=O)c2cc(S(=O)(=O)NCCC3=CCCCC3)ccc2F)cc1C | inactive
39 | Cc1cccc(N2CCN(C(=O)c3cc4c(=O)oc5ccccc5c4s3)CC2C)c1 (stereo not drawn) | inactive
40 | O=C(/C=C/c1ccco1)Nc1cccc(-c2nc3ccccc3[nH]2)c1 | 14.1 µM (active)
41 | CCCCc1nn2c(=O)cc(COC(=O)c3ccc(NC(=O)c4ccccc4C)cc3)nc2s1 | inactive
42 | CCOC(=O)c1ccccc1CN1C(=O)c2ccccc2S1(=O)=O | inactive
43 | COc1ccc(-c2[nH]c3c(c2-c2c(-n4cccc4)n(C)c(=O)n(C)c2=O)c(=O)n(C)c(=O)n3C)cc1 | inactive
44 | O=C(CCCCn1c(=O)c2ccccc2n(CC(=O)Nc2cccc(C(F)(F)F)c2)c1=O)NCc1ccc2c(c1)OCO2 | inactive
45 | CC1Cc2cc(/C(O)=C3\C(=O)C(=O)N(CCN4CCOCC4)C3c3ccccc3F)ccc2O1 (stereo not drawn) | inactive
46 | COc1ccc(CCNC(=O)CCCn2c(=O)c3ccccc3n(Cc3ccc(F)cc3Cl)c2=O)cc1OC | inactive
47 | Clc1ccc2c(c1)C1=C(C(c3ccncc3)O2)C(c2ccc(Br)cc2)n2ncnc2N1 (stereo not drawn) | inactive
48 | Cc1nccn1CCCNC(=O)CC1C(=O)NCCN1Cc1ccc(Cl)c(F)c1 (stereo not drawn) | inactive
49 | COc1ccc(S(=O)(=O)NCCSc2nnnn2-c2ccccc2)cc1 | inactive
50 | Cc1n[nH]c(=O)c2c(NC(=O)CSc3cc(Cl)ccc3Cl)oc(C)c12 | inactive

Row | SMILES | Potency
51 | O=C(CSc1nc2c(c(=O)[nH]1)CN(Cc1ccc(F)cc1)CC2)Nc1ccccc1Cl | inactive
52 | CC1CCN(CC(=O)c2c[nH]c3ccccc23)CC1 | inactive
53 | CCOc1ccc(NC(=O)CN(Cc2ccccc2)S(=O)(=O)c2ccc(Cl)cc2)cc1 | inactive
54 | CC(=O)c1ccc(NC(=O)CSc2nnc(NC(=O)Nc3ccccc3)s2)cc1 | inactive
55 | CCOC(=O)C1CCN(C(=O)CSc2c3c(nc4ccc(Cl)cc24)CCCC3)CC1 | inactive
56 | CC(C)c1ccc(NC(=O)c2ccc3c(O)c(S(=O)(=O)c4ccccc4)c(=O)[nH]c3c2)cc1 | inactive
57 | O=CN1CCN(C2CC(=O)N(c3ccc4c(c3)OCO4)C2=O)CC1 (stereo not drawn) | 44.7 µM (active)
58 | Cc1cc(SCc2c(F)cccc2Cl)nc(=O)[nH]1 | inactive
59 | Cn1nc(-c2ccccc2)c2cc([N+](=O)[O-])ccc21 | inactive
60 | COc1ccc(-c2cn3c(n2)sc2cc(C(=O)Nc4ccccc4F)ccc23)cc1 | inactive
61 | Cc1cc(=O)n(CC(=O)Nc2cccc([N+](=O)[O-])c2)c(-n2nc(C)cc2C)n1 | inactive
62 | Cc1cc(C)n(CCNC(=O)CC2C(=O)NCCN2Cc2ccc(C)o2)n1 (stereo not drawn) | 39.8 µM (active)
63 | CCNC(=O)c1cc2n(n1)CCCN(Cc1ccc(C)cc1)C2=O | inactive
64 | COc1ccccc1NC(=O)CSc1nnc(-c2ccoc2C)n1CCc1ccccc1 | inactive
65 | Cc1ccccc1C(=O)N(Cc1ccc(N(C)C)cc1)CC1CCCO1 (stereo not drawn) | inactive
66 | COc1ccccc1C(CNC(=O)c1cccc(NS(=O)(=O)c2ccc(Br)cc2)c1)N(C)C (stereo not drawn) | inactive
67 | COc1ccc(S(=O)(=O)N2CCC(C(=O)N3CCCC3)CC2)cc1C | inactive
68 | Oc1c(C(c2ccccn2)N2CCOCC2)ccc2cccnc12 (stereo not drawn) | 0.794 µM (active)
69 | COc1ccc(/C=C/C(=O)c2cc(Br)ccc(=O)c2O)cc1 | 15.8 µM (active)
70 | CCc1cccc(NC(=O)CN(C)S(=O)(=O)c2ccc3[nH]c4c(c3c2)CCCC4)c1 | inactive
71 | COc1ccc([N+](=O)[O-])cc1NC(=O)COC(=O)/C=C/c1ccco1 | inactive
72 | Cc1ccc(Cl)cc1N1CCN(C(=O)c2cn(C)c3ccc(S(=O)(=O)N(C)C4CCCCC4)cc3c2=O)CC1 | inactive
73 | Cc1c(C(=O)N(C)C)sc2c1c(=O)n(-c1ccc(F)cc1)c(=O)n2CC(=O)N(C)c1ccccc1 | inactive
74 | COCCCN1C(=O)C(=O)/C(=C(/O)c2ccc(S(=O)(=O)N3CCOCC3)cc2)C1c1ccc(F)cc1 (stereo not drawn) | inactive
75 | CCCCC12CN3CC(C)(CN(C1)C3c1ccc(O)c(OC)c1)C2=O (stereo not drawn) | inactive

Row | SMILES | Potency
76 | CCCCN(CC)C(=O)c1c[nH]c2ccc(S(=O)(=O)Nc3cccc(OC)c3)cc2c1=O | inactive
77 | CCCCOC(=O)c1ccc(N2C(=O)CC(N3CCN(C/C=C/c4ccccc4)CC3)C2=O)cc1 (stereo not drawn) | inactive
78 | Cc1ccc(NC(=O)CN2C(=O)CC(C)Sc3ccccc32)c(C)c1 (stereo not drawn) | inactive
79 | Cc1ccc(OCCSc2nc(-c3cccs3)nc3cc(=O)[nH]n23)cc1Cl | inactive
80 | COc1cc(CN(C(=O)c2ccccc2Br)c2ccccn2)cc(OC)c1OC | inactive
81 | Cc1cccc(C(=O)Nc2ccc(C(=O)N/N=C/c3cccc(C)n3)cc2)c1 | inactive
82 | O=C(Nc1cc(Cl)cc(Cl)c1)c1ccc2c(c1)N(Cc1cccc(Cl)c1)C(=O)c1ccccc1S2=O (stereo not drawn) | inactive
83 | Cc1[nH]c(=O)c(C(=O)/C=C/c2ccccc2)c2c1CCCC2 | 35.5 µM (active)
84 | Cc1cc(C)cc(NS(=O)(=O)c2ccc(-c3cc(C)no3)s2)c1 | inactive
85 | CCOC(=O)c1c(S(=O)(=O)N2CCCC(C(=O)NCc3cccc(C)c3)C2)c(C)n(C)c1C (stereo not drawn) | inactive
86 | Cc1cc(C(=O)OCC(=O)Nc2ccccc2Cl)c(C)o1 | inactive
87 | Cc1cc(C)nc(SCc2nnc(SCC(=O)Nc3ncc(C)s3)n2Cc2ccco2)n1 | inactive
88 | Cc1ccccc1NC(=O)Cn1c(=O)n(CCc2ccccc2)c(=O)c2ccccc21 | inactive
89 | CCn1c(SCC(=O)Nc2cc(C)ccc2C)nnc1-c1cnccn1 | inactive
90 | CCOC(=O)c1c(NC(=O)CCl)sc(C(=O)N(CC)CC)c1C | 35.5 µM (active)
91 | Cc1cccc(NC(=O)CN2CCCN(S(=O)(=O)c3ccc(Br)s3)CC2)c1 | 25.1 µM (active)
92 | CC(=O)N1CCN(CCN=CC2=C(O)CC(C)(C)CC2=O)CC1 | 28.2 µM (active)
93 | COc1ccc(CCN2C(=O)CC(N3CCC(C(N)=O)CC3)C2=O)cc1OC (stereo not drawn) | 3.16 µM (active)
94 | COC(=O)c1ccc(NC(=O)c2cccc3c2C(=O)N(C2CCCCC2)C3)cc1 | inactive
95 | CC(C)(C)NC(=O)NCc1ccco1 | inactive
96 | Cc1cc(Br)ccc1NC(=O)Cn1cnc2sc(C)c(S(=O)(=O)N3CCN(C)CC3)c2c1=O | inactive
97 | COc1cccc(CNCc2c(C(=O)O)n(Cc3ccc(C)cc3)c3cc(C)ccc23)c1OC | inactive
98 | O=C(NNS(=O)(=O)Cc1ccccc1)c1ccc([N+](=O)[O-])cc1 | inactive
